Reference: PubChem BioAssay AID1851 (National Center for Advancing Translational Sciences (NCATS), 2009)
Several values for one entry are separate records, joined by “and”; a condition that tells them apart may be missing. Equal values may be shown once. About 5,800 (36%) of roughly 16,000 compounds were called active. Roughly 23% stayed inconclusive and do not appear here. Calls follow the shape of the dose curve; as a rule, active = well fitted curve in the direction sought with a large enough effect; inconclusive = small, poorly fitted or top-dose-only effect, or effect the other way; inactive = no such curve, though single readings can be large or run the other way. The list shows a part of the results. Some structures have more than one record in an assay (separate samples or runs), and their calls can disagree.

The molecules below were run against Cytochrome P450 2C19 (Homo sapiens) (UniProt P33261) (assay: Cytochrome panel assay with activity outcomes). Conditions: recombinant CYP, pro-luciferin dealkylation, luminescence, p450-cyp2c19; series mostly up to 57.1 µM; activity, negative = inhibition: at the top concentration.
Sequence of Cytochrome P450 2C19 (Homo sapiens) (P33261 whole entry, looked up): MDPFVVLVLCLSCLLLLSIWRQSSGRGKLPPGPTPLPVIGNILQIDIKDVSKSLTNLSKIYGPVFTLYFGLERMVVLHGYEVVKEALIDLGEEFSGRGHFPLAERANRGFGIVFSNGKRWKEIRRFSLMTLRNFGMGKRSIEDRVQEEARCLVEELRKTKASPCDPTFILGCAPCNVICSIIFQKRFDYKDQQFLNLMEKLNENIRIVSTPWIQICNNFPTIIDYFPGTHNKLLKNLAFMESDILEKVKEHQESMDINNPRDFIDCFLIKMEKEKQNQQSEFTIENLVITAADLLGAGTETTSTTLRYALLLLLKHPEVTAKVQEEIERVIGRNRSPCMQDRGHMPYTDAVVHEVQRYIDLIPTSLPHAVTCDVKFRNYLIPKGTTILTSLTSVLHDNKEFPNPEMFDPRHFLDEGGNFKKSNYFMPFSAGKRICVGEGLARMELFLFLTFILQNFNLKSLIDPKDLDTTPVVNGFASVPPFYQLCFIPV
% is scaled to controls: 0 for no effect and ±100 for the full control effect.

Structure (SMILES) | activity, negative = inhibition | AC50
CN(C)c1nc(-c2cccnc2)nc2ccccc12 | -40.7% (inactive) | 
Clc1ccccc1-c1nc(Nc2ccncc2)c2ccccc2n1 |  | 5.01 µM (active)
Cc1oc(C(C)(C)C)cc1C(=O)Nc1cccc(/C=C/C(=O)O)c1 | -12.3% (inactive) | 
COc1ccc(OC)c(C2C3=C(COC3=O)Nc3cc4c(cc32)OCO4)c1 (centres undefined) |  | 1.12 µM (active)
COc1ccc(C(=O)NCc2ccc(-c3nc4ccccc4s3)cc2)cc1 |  | 7.94 µM (active)
C[C@@H]1CC[C@H]2C(=O)O[C@H](CN=[N+]=[N-])CN2[C@@H]1c1ccc(Br)cc1 |  | 0.398 µM (active)
Cc1ccccc1-c1cc(N(C)Cc2ccco2)ncn1 |  | 6.31 µM (active)
COc1ccc2[nH]cc(CCNc3cc(-c4ccoc4)ncn3)c2c1 |  | 5.01 µM (active)
O=C1C2C3C=CC(C3)C2C(=O)N1c1ncn[nH]1 (centres undefined) | -7.13% (inactive) | 
CCS(=O)(=O)N1CCC(C(=O)NCc2ccco2)CC1 | -10.1% (inactive) | 
Cn1c(=S)c2[nH]c(SCCCc3ccccc3)nc2n(C)c1=O | -28.4% [at 11.4 µM] (inactive) | 
Cc1cc(OC(=O)c2cc(F)c(F)cc2Cl)nc(C)n1 | 24.4% (inactive) | 
O=C(O)Cc1cc(Cl)ccc1O | 42.6% [at 11.4 µM] (inactive) | 
O=[N+]([O-])c1cccnc1N1CCOCC1 | -23.4% (inactive) | 
Cn1c(SC2CCCCC2=O)nnc1-c1ccncc1 (centres undefined) |  | 7.08 µM (active)
COc1ccc(-n2c(=O)c(CCc3ccccc3)nc3cnc(N4CCN(C)CC4)nc32)cc1 | -34.8% (inactive) | 
Cn1c(=O)n(C)c2cc(/C=N/n3cnnc3)ccc21 |  | 17.8 µM (active)
CC1(C)CCC=[N+]1[O-] | 5.41% (inactive) | 
Clc1ccccc1-c1ccc2ncnc(NCc3cccnc3)c2c1 |  | 0.01 µM (active)
Cc1nc(Sc2ccccc2)c(C#N)cc1-c1ccccc1 |  | 0.631 µM (active)
CCCn1nc2cc(C(=O)NCCc3ccc(C)cc3)ccc2c1OCC |  | 25.1 µM (active)
CN(CCc1ccc(Cl)c(Cl)c1)CCN1CCCCCC1 | -43.2% (inactive) | 
C[C@@H](C(=O)O)c1ccc(C(=O)c2cccs2)cc1 |  | inactive
Cc1scc2c1N(C(=O)CN1CCN(C)CC1)c1ccccc1NC2=O |  | inactive and 3.98 µM (active)
CCC(C(=O)Nc1cccc(C(F)(F)F)c1)c1ccccc1 (centres undefined) | -24.6% (inactive) | 
CCOc1cc(/C=C2/C(=N)N3C=CSC3=NC2=O)ccc1OCCCOc1ccccc1C |  | 1 µM (active)
Cc1cccc(N2CC(O)=C(c3nc4ccccc4n3C)C2=N)c1 | -26% (inactive) | 
CSc1cccc(NC(=O)Cn2cccc2)c1 |  | 6.31 µM (active)
CN(Cc1ccco1)c1nc(-c2ccc3c(c2)OCO3)nc2ccccc12 |  | 7.94 µM (active)
